Many of the other results were omitted from the sample, so hits are more common in it than they were.
nsP2pro inh – Primary qHTS for inhibitors of NSP2Pro chikungunya virus (CHIKV); Polyprotein P1234 (Chikungunya virus (strain S27-African prototype)), Q8JUX6; FRET peptide cleavage, nsP2pro, fluorescence 1 h; Potency, µM (highest dose often 24.9 µM), for inactives: at the top dose activity change, negative = inhibition, most hits filed as inhibitors; 31,000 tested, 1.1% active; also: nearly all actives have a fitted effect of over 60% in size
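FRET cleavage of 2.5 uM peptide 2 by 150 nM CHIKV protease domain at pH 8.0 (Tris, Tween 20). Compounds at 7 concentrations (up to 25 uM) preincubated 15 min. Fluorescence read after 1 h at room temperature.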
CHIKV nsP2 cell – Secondary cell base assay for inhibitors of NSP2Pro Chikungunya virus (CHIKV). AID 1964100, 2024. 450 tested, 10% active. Potency, µM (top dose mostly 51.1 µM), without a hit: at the highest dose activity change, negative = inhibition, hits mostly inhibitors. cell-based CHIKV nsP2 protease reporter assay. shares compounds with nsP2pro inh; also: nearly all actives have a fitted effect of over 70% in size
NSP2 full ctr – Selectivity profile for inhibitors of NSP2Pro chikungunya virus (CHIKV): Full length NSP2 enzyme counterscreen (CHIKV-NSP2); shares compounds with nsP2pro inh; Potency, µM (series often up to 50.7 µM), without a hit: at the highest dose activity change, negative = inhibition, actives largely listed as inhibitors; 410 tested, 39% active; Full-length CHIKV NSP2 protease enzymatic counterscreen; AID 1964101, 2024; also: nearly all actives have a fitted effect of over 65% in size
Furin counterscr – Selectivity profile for inhibitors of NSP2Pro chikungunya virus (CHIKV): Human furin counterscreen | shares compounds with nsP2pro inh | Recombinant human furin enzymatic counterscreen, fluorogenic substrate | Potency, µM (titrated, usually from 50.6 µM), inactives show top-dose activity change, negative = inhibition, hits mostly inhibitors | 410 tested, 6% active
NS23 peptide cs – Selectivity profile for inhibitors of NSP2Pro chikungunya virus (CHIKV): Endogenous NS2/3 peptide Counterscreen | shares compounds with nsP2pro inh | Purified CHIKV nsP2 protease, endogenous NS2/3 peptide cleavage | Potency, µM (series often up to 51 µM), for inactives: top-dose activity change, negative = inhibition, most hits filed as inhibitors | 410 tested, 34% active; also: nearly all actives have a fitted effect of over 55% in size
Papain cs – Selectivity profile for inhibitors of NSP2Pro chikungunya virus (CHIKV): Papain Counterscreen. shares compounds with nsP2pro inh. purified papain protease activity, enzymatic inhibition. Potency, µM (top dose mostly 51 µM), for inactives: top-dose activity change, negative = inhibition, most hits filed as inhibitors. 410 tested, 5% active
Target sequence (P00784 whole entry, looked up): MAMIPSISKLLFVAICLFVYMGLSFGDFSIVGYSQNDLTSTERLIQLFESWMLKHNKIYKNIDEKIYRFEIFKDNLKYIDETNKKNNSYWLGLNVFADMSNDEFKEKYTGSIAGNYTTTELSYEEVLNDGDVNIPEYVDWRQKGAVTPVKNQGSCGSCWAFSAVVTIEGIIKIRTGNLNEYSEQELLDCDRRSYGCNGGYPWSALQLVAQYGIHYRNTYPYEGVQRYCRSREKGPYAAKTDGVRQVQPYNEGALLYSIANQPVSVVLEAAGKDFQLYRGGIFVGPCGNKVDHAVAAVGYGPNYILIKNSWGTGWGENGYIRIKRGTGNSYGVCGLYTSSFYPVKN
nsP2pro confirm – Confirmatory qHTS for inhibitors of NSP2Pro chikungunya virus (CHIKV); shares compounds with nsP2pro inh; CHIKV nsP2 protease enzymatic activity, qHTS; Potency, µM (titrated, usually from 25.5 µM), for the others: at the highest dose activity change, negative = inhibition, actives largely listed as inhibitors; 410 tested, 43% active; AID 1964105, 2024; also: nearly all actives have a fitted effect of over 75% in size
HCV NS3 counter – Selectivity profile for inhibitors of NSP2Pro chikungunya virus (CHIKV): NS34A-HCV Counterscreen; Potency, µM (highest dose often 50.9 µM), usual class: inhibitors; 410 tested, 20% active; AID 1964106, 2024; shares compounds with nsP2pro inh; HCV NS3/4A protease biochemical counterscreen; also: nearly all actives have a fitted effect of over 55% in size
* = called active by the depositor; i = inactive; ? = inconclusive; [ ] = another dose, or the depositor's remark. Calls follow the shape of the full dose curve. % is scaled to controls: 0 for no effect and ±100 for the full control effect; potency is read from the fitted curve at half-maximal effect.

SMILES	nsP2pro inh	others
COc1cc(NS(=O)(=O)c2cccc([N+](=O)[O-])c2)c2ncccc2c1	107%
COc1cccc(CNc2ccc(S(=O)(=O)Nc3ccc(-c4ccccc4)cc3)cc2)c1O	-9%
COc1ccc(-n2nc(C(=O)O)c(=O)n(C)c2=O)cc1	-24%
CCCCCC(=O)N[C@@H](CC(C)C)C(=O)N[C@H](C=O)CCC(=O)O	-19%
C[C@@]1(C(=O)O)CC[C@]2(C)CC[C@]3(C)C4=CC(=O)c5cc(O)c(O)cc5[C@]4(C)CC[C@@]3(C)[C@@H]2C1	-9%[10 µM]
COc1ccc(S(=O)(=O)Nc2ccc3n(c2=O)C[C@H]2C[C@@H]3CN(C(=O)c3ccccn3)C2)cc1	-29%
O=C(NCCc1ccc(OCC(F)(F)F)c(OCC(F)(F)F)c1)c1cc2sccc2n1Cc1ccccc1	-13%
COc1ccc(-n2nc(C)c([C@@H]3C=C[C@@H](NC(=S)NCC(C)C)C3)c2C)cc1	44%[39.2 µM]
COc1cc(OC)cc(-c2onc(C)c2C(=O)NCCC(c2ccccc2)c2ccccc2)c1	1%
CN1CCc2nc(C(=O)N[C@@H]3C[C@@H](C(=O)N(C)C)CC[C@@H]3NC(=O)C(=O)Nc3ccc(Cl)cn3)sc2C1	?	CHIKV nsP2 cell=-10%;NSP2 full ctr=14%;Furin counterscr=12%;NS23 peptide cs=6%;Papain cs=-4%;nsP2pro confirm=-12%;HCV NS3 counter=i
CC(=O)OC1CC(O)C2(C)C(CC(OC(C)=O)C3(C)C2CCC2(C)C(c4ccoc4)C(=O)C4OC423)C1(C)C (stereo unspecified)	?	CHIKV nsP2 cell=12%[17.6 µM];NSP2 full ctr=-18%[17.3 µM];Furin counterscr=-9%[17.3 µM];NS23 peptide cs=-9%[17.2 µM];Papain cs=-13%[17.2 µM];nsP2pro confirm=-28%[8.62 µM];HCV NS3 counter=i
CC(=O)Nc1sc2c(c1-c1ccc3nonc3c1)CCNC2	-5%
C[C@@H](NCC1CCCC1)c1onc(-c2ccc(Cl)cc2)c1C(=O)O	-4%[39.2 µM]
CC(C)=CCCC1(C)C=Cc2c(c(C)cc3c2[nH]c2ccccc23)O1 (stereo unspecified)	0%
CCN1Cc2ccccc2NC(=O)C12CCNC2 (stereo unspecified)	8.9µM*	CHIKV nsP2 cell=?;NSP2 full ctr=6.4µM*;Furin counterscr=-22%;NS23 peptide cs=14µM*;Papain cs=-4%;nsP2pro confirm=8.9µM*;HCV NS3 counter=3.6µM*
N#Cc1ccc(-c2ccc(C3Nc4ccccc4C(=O)N3O)o2)cc1 (stereo unspecified)	10µM*	CHIKV nsP2 cell=23µM*;NSP2 full ctr=0%;Furin counterscr=-14%;NS23 peptide cs=-11%;Papain cs=-17%;nsP2pro confirm=?;HCV NS3 counter=i
CC(C)(C)OC(=O)N1CCN(c2ccc(NCc3ccc(-c4ccccc4F)o3)cc2)CC1	-6%
C[C@]12C[C@@H]3S[C@H]3C[C@@H]1CC[C@H]1[C@H]3CC[C@@H](O)[C@@]3(C)CC[C@@H]12	1%
CC(C)n1nc(-c2ccc(NC(=O)Nc3cccc(C(F)(F)F)c3)cc2)c2c(N)ncnc21	-4%
O=C(O)C(Cl)Cl	1%
Cc1cnn(CCC(=O)N2CCCn3ccnc3C2c2cnn(C)c2)c1 (stereo unspecified)	-19%
Cc1ccc(S(=O)(=O)Nc2cnccc2C(=O)Nc2nc(-c3nc4ccccc4s3)cs2)cc1	i
CN(CC(=O)Nc1ccc(N2CCOCC2)cc1)Cc1cccc2ccccc12	-3%

Source: PubChem BioAssay (National Center for Advancing Translational Sciences (NCATS))
